# Experimental data reported in the supplement of paper PMC8728848.
# Only a selection was taken, and the strongest signals are over-represented in it overall.
# B1: Gal 9 (Homo sapiens), O00182 (protein)
# chain: MAFSGSQAPYLSPAVPFSGTIQGGLQDGLQITVNGTVLSSSGTRFAVNFQTGFSGNDIAFHFNPRFEDGGYVVCNTRQNGSWGPEERKTHMPFQKGMPFDLCFLVQSSDFKVMVNGILFVQYFHRVPFHRVDTISVNGSVQLSYISFQNPRTVPVQPAFSTVPFSQPVCFPPRPRGRRQKPPGVWPANPAPITQTVIHTVQSAPGQMFSTPAIPPMMYPHPAYPMPFITTILGGLYPSKSILLSGTVLPSAQRFHINLCSGNHIAFHLNPRFDENAVVRNTQIDNSWGSEERSLPRKMPFVRGQSFSVWILCEAHCLKVAVDGQHLFEYYHRLRNLPTINRLEVGGDIQLTHVQT
# Legend:
# Experiment in all cases: glycan array binding signal (z-score within array); higher = stronger binding
# Conditions in all cases: glycan notation: IUPAC condensed, linker removed
# [1] = biological target: Gal(b1-4)GlcNAc(b1-3)Gal(b1-4)GlcNAc(b1-3)Gal(b1-4)GlcNAc(b1-3)Gal(b1-4)GlcNAc(b1-3)Gal(b1-4)GlcNAc(b1-3)Gal(b1-4)GlcNAc(b1-2)Man(a1-3)[Gal(b1-4)GlcNAc(b1-3)Gal(b1-4)GlcNAc(b1-3)Gal(b1-4)GlcNAc(b1-3)Gal(b1-4)GlcNAc(b1-3)Gal(b1-4)GlcNAc(b1-3)Gal(b1-4)GlcNAc(b1-2)Man(a1-6)]Man(b1-4)GlcNAc(b1-4)GlcNAc
# Summary of the method: (§1)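 The Consortium for Functional Glycomics database supplied 3228 glycan arrays, of which those lacking an available protein sequence were dropped. The binding signal, a within-array Z-score, was averaged across arrays of the same protein sequence and across linkers. Negative scores can be read as non-binding.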
# [2] = biological target: Gal(b1-4)GlcNAc(b1-3)[GlcNAc(b1-6)]Gal(b1-4)GlcNAc
# Summary of the method: as §1
# [3] = biological target: Gal(b1-4)GlcNAc(b1-6)Gal(b1-4)GlcNAc
# Summary of the method: as §1
# [4] = biological target: Gal(b1-4)GlcNAc(b1-6)[Gal(b1-4)GlcNAc(b1-3)]GalNAc
# Summary of the method: as §1
# Gal3S(b1-3)GlcNAc = biological target: Gal3S(b1-3)GlcNAc
# Summary of the method: as §1
# Gal3S(b1-4)Glc = biological target: Gal3S(b1-4)Glc
# Summary of the method: as §1
# Gal3S(b1-4)GlcNAc6S = biological target: Gal3S(b1-4)GlcNAc6S
# Summary of the method: as §1
# Gal6S(b1-4)Glc6S = biological target: Gal6S(b1-4)Glc6S
# Summary of the method: as §1
# [5] = biological target: GalNAc(a1-3)GalNAc(a1-3)Gal(a1-4)Gal(b1-4)GlcNAc
# Summary of the method: as §1
# [6] = biological target: GalNAc(b1-3)Gal(a1-4)Gal(b1-4)GlcNAc(b1-3)Gal(b1-4)Glc
# Summary of the method: as §1
# [7] = biological target: GlcNAc(b1-2)[GlcNAc(b1-4)]Man(a1-3)[GlcNAc(b1-2)Man(a1-6)]Man(b1-4)GlcNAc(b1-4)GlcNAc
# Summary of the method: as §1
# GlcNAc(b1-3)Gal = biological target: GlcNAc(b1-3)Gal
# Summary of the method: as §1
# [8] = biological target: GlcNAc(b1-3)Gal(b1-4)GlcNAc(b1-3)Gal(b1-4)GlcNAc(b1-3)Gal(b1-4)GlcNAc(b1-3)Gal(b1-4)GlcNAc(b1-2)[GlcNAc(b1-3)Gal(b1-4)GlcNAc(b1-3)Gal(b1-4)GlcNAc(b1-3)Gal(b1-4)GlcNAc(b1-3)Gal(b1-4)GlcNAc(b1-6)]Man(a1-6)[GlcNAc(b1-3)Gal(b1-4)GlcNAc(b1-3)Gal(b1-4)GlcNAc(b1-3)Gal(b1-4)GlcNAc(b1-3)Gal(b1-4)GlcNAc(b1-2)Man(a1-3)]Man(b1-4)GlcNAc(b1-4)[Fuc(a1-6)]GlcNAc
# Summary of the method: as §1
# Kdn(a2-3)Gal(b1-4)Glc = biological target: Kdn(a2-3)Gal(b1-4)Glc
# Summary of the method: as §1
# [9] = biological target: Man(a1-2)Man(a1-3)[Man(a1-2)Man(a1-6)]Man(a1-6)[Man(a1-2)Man(a1-2)Man(a1-3)]Man
# Summary of the method: as §1
# [10] = biological target: Man(a1-2)Man(a1-6)[Man(a1-3)]Man(a1-6)[Man(a1-2)Man(a1-2)Man(a1-3)]Man(b1-4)GlcNAc(b1-4)GlcNAc
# Summary of the method: as §1
# [11] = biological target: Man(a1-3)[Man(a1-6)]Man(a1-6)[Man(a1-2)Man(a1-3)]Man(b1-4)GlcNAc(b1-4)GlcNAc
# Summary of the method: as §1
# [12] = biological target: Neu5Ac(a2-3)Gal(b1-3)GlcNAc(b1-3)Gal(b1-4)GlcNAc
# Summary of the method: as §1
# [13] = biological target: Neu5Ac(a2-3)Gal(b1-4)GlcNAc(b1-3)Gal(b1-4)GlcNAc(b1-3)Gal(b1-4)GlcNAc
# Summary of the method: as §1
# [14] = biological target: Neu5Ac(a2-3)Gal(b1-4)GlcNAc(b1-3)GalNAc
# Summary of the method: as §1
# [15] = biological target: Neu5Ac(a2-3)[GalNAc(b1-4)]Gal(b1-4)Glc
# Summary of the method: as §1
# [16] = biological target: Neu5Ac(a2-6)Gal(b1-4)GlcNAc(b1-2)Man(a1-3)[GlcNAc(b1-2)Man(b1-4)GlcNAc(b1-2)Man(a1-6)]Man(b1-4)GlcNAc(b1-4)GlcNAc
# Summary of the method: as §1
# [17] = biological target: Neu5Ac(a2-6)Gal(b1-4)GlcNAc(b1-2)Man(a1-3)[Neu5Ac(a2-3)Gal(b1-4)GlcNAc(b1-2)Man(a1-6)]Man(b1-4)GlcNAc(b1-4)GlcNAc
# Summary of the method: as §1
# [18] = biological target: Neu5Ac(a2-6)Gal(b1-4)GlcNAc(b1-2)Man(a1-6)[GlcNAc(b1-2)Man(a1-3)]Man(b1-4)GlcNAc(b1-4)GlcNAc
# Summary of the method: as §1
# [19] = biological target: Neu5Ac(a2-6)Gal(b1-4)GlcNAc(b1-3)Gal(b1-4)GlcNAc(b1-2)Man(a1-3)[Neu5Ac(a2-6)Gal(b1-4)GlcNAc(b1-3)Gal(b1-4)GlcNAc(b1-2)Man(a1-6)]GalNAc
# Summary of the method: as §1
# [20] = biological target: Neu5Ac(a2-6)GalNAc(b1-4)GlcNAc6S
# Summary of the method: as §1
# [21] = biological target: Neu5Ac(a2-6)GlcNAc(b1-4)GlcNAc(b1-4)GlcNAc
# Summary of the method: as §1
# [22] = biological target: Neu5Gc(a2-8)Neu5Gc(a2-3)Gal(b1-4)GlcNAc(b1-3)Gal(b1-4)GlcNAc
# Summary of the method: as §1
binder,measurement,setting,value
B1,glycan array binding signal (z-score),[1],9.39
same,glycan array binding signal (z-score),[2],0.555
same,glycan array binding signal (z-score),[3],-0.17
same,glycan array binding signal (z-score),[4],-0.275
same,glycan array binding signal (z-score),Gal3S(b1-3)GlcNAc,0.996
same,glycan array binding signal (z-score),Gal3S(b1-4)Glc,-0.132
same,glycan array binding signal (z-score),Gal3S(b1-4)GlcNAc6S,4.06
same,glycan array binding signal (z-score),Gal6S(b1-4)Glc6S,-0.299
same,glycan array binding signal (z-score),[5],0.672
same,glycan array binding signal (z-score),[6],-0.036
same,glycan array binding signal (z-score),[7],-0.323
same,glycan array binding signal (z-score),GlcNAc(b1-3)Gal,-0.323
same,glycan array binding signal (z-score),[8],2.32
same,glycan array binding signal (z-score),Kdn(a2-3)Gal(b1-4)Glc,-0.315
same,glycan array binding signal (z-score),[9],-0.311
same,glycan array binding signal (z-score),[10],-0.321
same,glycan array binding signal (z-score),[11],-0.263
same,glycan array binding signal (z-score),[12],0.431
same,glycan array binding signal (z-score),[13],0.554
same,glycan array binding signal (z-score),[14],-0.265
same,glycan array binding signal (z-score),[15],-0.302
same,glycan array binding signal (z-score),[16],0.913
same,glycan array binding signal (z-score),[17],-0.259
same,glycan array binding signal (z-score),[18],-0.323
same,glycan array binding signal (z-score),[19],5.41
same,glycan array binding signal (z-score),[20],-0.291
same,glycan array binding signal (z-score),[21],-0.318
same,glycan array binding signal (z-score),[22],-0.282
